Structures are written as SMILES. Hit rate of the full screen: of about 69,000 compounds, about 8,600 (12%) showed an effect of 50% or more. The full list was thinned out, with strong results kept by preference.

The test relates to Plasmodium berghei. Kind of test: Screen against P. berghei liver stage (PbLuc), transformed with Luciferase, at 10uM. The format is functional, HepG2. The note with it: tested at 10 uM.
`CCC(N)C(=O)N1CCC(OCc2ccc(Cl)c(Cl)c2)CC1` (stereo not given): the INHIBITION worked out at 47.7%.
Then `CCS(=O)(=O)Nc1ccn(Cc2c(F)cccc2Cl)n1`, with -39.5%.
Consider `COCC(=O)NC(C)Cc1cccc(OC)c1` (stereo not given), for which the INHIBITION worked out at 15.5%.
For the molecule `Cc1cnn(CC2CCCN2Cc2coc(-c3ccccc3)n2)c1` (stereo not given), the INHIBITION is -14.2%.
For the molecule `O=C(NCC1(N2CCOCC2)CCSC1)Nc1ccc(F)cc1` (stereo not given), the INHIBITION was determined as 23.5%.
With `CN(C)c1ccc(C(O)CNC(=O)NCCCc2ccccc2)cc1` (stereo not given), the INHIBITION is listed as 5.91%.
Then `O=S(=O)(Cc1ccon1)N1CCN(c2ccncc2Cl)CC1`, with 38.9%; and `Fc1ccccc1CC1CCN(Cc2cscn2)CC1`, with 82.4%.
Then `CCOCC1CN(C(=O)[C@H]2CCCO2)Cc2nnn(CC3CC3)c21` (stereo not given in full), with 57.1%; and `O=C(Nc1ccccc1)N1C[C@@H]2C[C@H](C(=O)N3CCCC3)[C@H](C1)O2`, with -13.2%.
With `CN1CC(C(=O)NCc2ccnc(-n3cccn3)c2)CC1=O` (stereo not given), the INHIBITION was -0.7%.
Then `CC(C)c1n[nH]c(C(=O)Nc2ccccn2)c1Br`, with 67.4%; and `CN(C)CCCNCCC(c1ccccc1)C1CCOC(C)(C)C1` (stereo not given), with 16.1%; and `COc1ccccc1CC(C)CC(=O)NS(=O)(=O)C(C)C` (stereo not given), with 9.57%.
Consider `O=S(=O)(NCC1COc2ccccc2C1)N1CCOCC1` (stereo not given), for which the INHIBITION was 18.6%.
In the case of `Cc1ccc(CN2CC[C@@H]3[C@@H]2CCN3C(=O)Cc2cccs2)o1`, the INHIBITION worked out at 93.7%.
Then `COCC(=O)NCC1CCC(c2nnc(-c3ccncc3)o2)CC1` (stereo not given), with 13.7%.
Then `CC(C)Nc1ncnc2c1CCN(C(=O)NCc1cccnc1)CC2`, with -1.15%; and `CC(Cn1cncn1)NCc1csc2c1CCCC2` (stereo not given), with 51.1%.
As to `CCc1nc(C2CCCN2C(=O)c2ccc3c(c2)nc(C)n3C)no1` (stereo not given), the INHIBITION is listed as -8.3%.
Then `CC(C)NC(=O)CNC(=O)C12CCC(=O)N1c1cc(Cl)ccc1S2` (stereo not given), with 73.6%.
Regarding `CCCc1cnc(C)nc1N1CCC(Cc2cccc(C(N)=O)c2)C1` (stereo not given), the INHIBITION came to 52.2%.
Then `O=c1[nH]c2c(c(=O)n1C1CCCCC1)CCC2NCCc1ccccc1` (stereo not given), with 37.9%; and `c1cc(-c2cn[nH]c2)ccc1CN1CCNCC1`, with 14.6%; and `Cc1ccc(CN(C)C(=O)CN2CCCC2c2cnn(C)c2)cc1` (stereo not given), with -1.79%.
Then `CC(=O)Nc1nc(C(=O)NCCOc2ccc(C)cc2)cs1`, with 49.2%.
In the case of `CC(=O)N1CCC1c1cc(N2CCNC(=O)C2)nc(C)n1` (stereo not given), the INHIBITION is listed as 12.84%.
Then `O=C(CCOc1ccc(Cl)cc1)N1CCN(c2cnccn2)CC1`, with 3.19%.
For the molecule `Cc1cc(=O)n2ncnc2n1CC(O)c1cc(Cl)ccc1Cl` (stereo not given), the INHIBITION was determined as 29.8%.
Then `CCCSc1nn(CCN(C)C)c2nc3sc(C)c(CC)c3c(=O)n12`, with 88.1%.
Then `COCCNc1cc(-c2ccccc2C(=O)O)c2cc[nH]c2n1`, with 30.3%; and `CC(C)c1nn(C)c(N(C)C)c1CNCCC(=O)N(C)C`, with 3.19%.
Then `O=C(CCn1ccnc1)N1CC[C@H](Oc2cccc(F)c2)[C@@H](O)CC1`, with 7.3%; and `c1nn(C2CCCCC2)cc1-c1cncn1CCCN1CCCCC1`, with 18.75%; and `O=C(CCN1CCCCC1c1cc2ccccc2[nH]1)N1CCOCC1` (stereo not given), with 55.8%.
As to `CCCC(=O)N1CCC([C@@H]2C[C@H](C(F)(F)F)n3nc(C)cc3N2)CC1`, the INHIBITION came to -29.8%.
Then `Cc1ccsc1CN(Cc1cccnc1)C1CC(C)(C)NC(C)(C)C1`, with 33.7%.
Then `Cc1cccc(CN2CCOC(C)(C(=O)N3CCOCC3)C2)n1` (stereo not given), with 59%.
Then `CCCN1CCc2[nH]nc(C(=O)N3CCNC(=O)C3)c2C1`, with -9.42%.
Regarding `CC(CNC(=O)N1CCSCC1)Cc1cccs1` (stereo not given), the INHIBITION was -18.2%.
With `O=C(O)c1cc(-c2ccncc2)cc(S(=O)(=O)N2CCCCCC2)c1`, the INHIBITION is -8%.
`Cn1ccnc1C(=O)N1CCC2(CCN2c2ncccn2)C1` (stereo not given): the INHIBITION is reported as 71.3%.
Then `Nc1ncccc1C(=O)NCc1cccc(Br)c1`, with 68.9%.
As to `CC1CN(CC(=O)Nc2ccncc2)CCN1Cc1nccn1C` (stereo not given), the INHIBITION is given as 8.9%.
Then `Cc1cc(C)n(C2CCCN(C(=O)c3ccc(N(C)C)nn3)C2)n1` (stereo not given), with 13.2%; and `O=C1CC(NCc2cnc(N3CCCC3)nc2)CN1c1ccccc1` (stereo not given), with 43.9%.
With `CCN(CC)CCCNC(=O)c1nn(CC)cc1Cl`, the INHIBITION is on record as 35.8%.
In the case of `Cc1cc(CN(C)C2CCCN(Cc3noc(C4CC4)n3)C2)no1` (stereo not given), the INHIBITION was 53.8%.
With `Cc1cc(CC(C)NC2CCSCC2)[nH]n1` (stereo not given), the INHIBITION is given as 22.7%.
Regarding `CN(C)CC(=O)N1CCc2onc(Cn3cccn3)c2C1`, the INHIBITION is recorded as 33.4%.
Then `CSc1ccc(S(=O)(=O)NC2CNC(=O)C2)cc1` (stereo not given), with 42.1%; and `CC(CS(C)(=O)=O)N(C(=O)c1ccc(Cl)s1)C1CC1` (stereo not given), with 52.1%.
Then `CCN(CC)c1ccc(C(=O)N2CCCC2Cn2cc(C)cn2)cn1` (stereo not given), with -4.75%; and `COc1ccc(CN2CC[C@H]3[C@H]2CC(=O)N3Cc2cccc(C)n2)cc1`, with -31.9%.
On to `COc1cccc2c1OCC(NC(=O)NCCC(N)=O)C2` (stereo not given), for which the INHIBITION is on record as 15.1%.
On to `O=C(NCC(F)(F)F)C1=NOC2(CCCNC2)C1` (stereo not given), for which the INHIBITION is 52.9%.
Then `COCC(=O)N1CC[C@@H](OCC2CC2)[C@@H]1Cc1cccnc1`, with -31.4%; and `Cc1cnc(N2CCC3(CCC(C(=O)NC(C)C)C3)CC2)nc1` (stereo not given), with 11.3%; and `CC(C)c1cc(N[C@@H](CO)C(N)=O)n2nccc2n1`, with 42.3%.
On to `CO[C@H]1CCN(c2nnc(C)s2)C[C@@H]1Cc1ccccc1`, for which the INHIBITION worked out at -13.7%.
For `CNC(=O)[C@@H]1COC[C@H]2CN(C(=O)c3ccc(C)c(C)c3)C[C@H]21`, the INHIBITION worked out at 51.2%.
Then `Cc1cc(C)n(CC2CCN(CC(O)COc3ccccc3)CC2)n1` (stereo not given), with 26.8%; and `CC(=O)N1C[C@H]2CCCN(c3ncc(C)cn3)[C@H]2C1`, with 45.8%; and `CN(C)S(=O)(=O)N1CC[C@]2(C[C@@H](OCc3ccccn3)CO2)C1`, with 39.4%.
In the case of `COc1ncccc1NC(=O)c1[nH]nc(C(C)C)c1Br`, the INHIBITION is on record as -41.6%.
Turning to `CCOC(=O)CCn1cnc2onc(-c3ccc(OC)cc3)c2c1=O`, the INHIBITION came to 71.4%.
`COc1ccnc(N2CCN(C(=O)CN3CCOCC3)CC2)n1`: the INHIBITION is reported as 31.9%.
With `FC(F)(F)COc1ccc(CSCc2ccon2)cn1`, the INHIBITION was 24%.
Turning to `O=C1CC(NS(=O)(=O)c2cccc(F)c2)CN1` (stereo not given), the INHIBITION worked out at 10.7%.
Then `Cc1nc(Nc2nnc(C)s2)cc(C2CCCN2C(C)C)n1` (stereo not given), with -15.3%; and `Cn1cc(C(=O)NCC2CCN(C(=O)NC3CC3)CC2)cn1`, with -16%.
Then `Cc1cc(C2CCC2)nc(NCC(C)(C)N2CCOCC2)n1`, with 9.52%; and `CN(CC1(CO)CCC1)c1nc2c(c(=O)[nH]1)Cc1ccccc1OC2`, with 57.8%.
Consider `Cc1cncnc1C1CCN(C(=O)CN(C)C)CC1`, for which the INHIBITION worked out at -15.1%.
Then `CC(C)C1CN(C(=O)c2cccs2)CCS1` (stereo not given), with 29.5%; and `Cc1cccc(OCCN2CCN(Cc3noc(C)n3)CC2)c1`, with 30.6%; and `Cc1noc(CCCC(=O)NC(C)c2ccc(Cl)s2)n1` (stereo not given), with -2.95%.
As for `O=C(c1ccc(Cl)cc1)N1CCCn2nnc(Cn3cccn3)c2C1`, the INHIBITION is 10.8%.
With `COc1cccc(CN(C)C(=O)CCC(=O)c2ccccc2)c1OC`, the INHIBITION turned out to be -16.9%.
Turning to `Cc1nc(C2CCCN(C(=O)c3ccc(N4CCCC4)nn3)C2)no1` (stereo not given), the INHIBITION is reported as -19.4%.
Then `CN(C)c1cc(C2CCCN2C(=O)c2ccc(=O)n(C)c2)ccn1` (stereo not given), with -76.7%; and `Cc1cccc(N2CCCC3(C2)CN(S(=O)(=O)C2CC2)CCO3)c1` (stereo not given), with 20.1%.
Then `CNC(=O)CCN1CCC(c2nnc(Cn3cccn3)n2C2CC2)CC1`, with -0.71%.
Take `c1cncc(-c2nc(C3CC3)ncc2-c2ccnc(N3CCCC3)n2)c1`: the INHIBITION came to 51.5%.
With `COCc1cnc2n1CCN(C(=O)c1oc3ccccc3c1C)C2C` (stereo not given), the INHIBITION was 52.1%.
For `CC(C)CN1CCN(C)C2(CCN(c3nccs3)CC2)C1=O`, the INHIBITION is given as 45.2%.
Then `COc1cc(C)nc(N2CCN(C(=O)c3ccoc3C)CC2)n1`, with 11.9%; and `CCCn1ccnc1CN1CCN(C2CCOCC2)CC(C(N)=O)C1` (stereo not given), with 20.8%; and `CN(c1nc(Cn2cc(Br)ccc2=O)cs1)C1CC1`, with 0%.
For the molecule `CCc1noc(CN2CCCN(Cc3cccs3)CC2)n1`, the INHIBITION is recorded as -47.6%.
As to `COc1ccc(CN2CCCCC2c2n[nH]cc2-c2cc(C)no2)cc1` (stereo not given), the INHIBITION was 34.1%.
For `O=C(CCc1ccc(Cl)s1)NCc1nnc2n1CCCCC2`, the INHIBITION was found to be 5.9%.
Regarding `CCc1nnc(CN2CCc3ccc(S(N)(=O)=O)cc32)o1`, the INHIBITION amounted to 18%.
Then `COc1cc(CNCc2c(C(C)C)nn(C)c2N(C)C)ccn1`, with 33.3%; and `CCn1nc(C)c2nnn(CC(=O)Nc3ccccc3F)c(=O)c21`, with 40.8%; and `COCCC1COC2(CCN(C(=O)c3ccccc3)CC2)C1` (stereo not given), with 40.4%.
As to `CCN1CCCn2c(nc(CNC(=O)c3cnoc3C)cc2=O)C1`, the INHIBITION came to -24%.
Then `COc1cccc(CC(=O)N2CCCC(c3n[nH]c4nccnc34)C2)c1` (stereo not given), with 2.71%; and `Cc1nc(-c2ccc(S(=O)(=O)N3CCSC3)cc2)co1`, with 39.6%; and `O=C1CO[C@H]2CCN(C(=O)c3ccc4c(c3)CCCC4)CC[C@@H]2N1`, with 16.675%.
Then `CN(CC(=O)N1CCN(CC(C)(C)O)CC1)c1ccc(Cl)cn1`, with 25%.
For the molecule `Cc1cccc(CNc2cncc(-n3cccn3)n2)c1`, the INHIBITION is recorded as 47.6%.
Then `C[C@@H]1CN(C2CCN(c3ccccc3)CC2)CC[C@@]1(O)C1CCOCC1`, with -2.61%; and `Cc1nccc([C@H]2C[C@@H]3CCN(C(=O)c4c(C)noc4C)C[C@H]3O2)n1`, with -3.88%.
Then `O=C1CCCCCN1Cc1ncnn1Cc1c(F)cccc1Cl`, with 5.46%.

For the origin of these results see ChEMBL document CHEMBL4513216, “Probing the Open Global Health Chemical Diversity Library for Multistage-Active Starting Points for Next-Generation Antimalarials” (ACS Infect Dis, 2020).
